Screening data from PubChem.
GLS inhibitor: blocks human kidney-isoform glutaminase activity; 410,000 tested, 0.21% active; GLS enzymatic activity, qHTS titration; Potency, µM (titrated, usually from 45.5 µM), for the others: at the highest dose activity change, negative = inhibition, hits mostly inhibitors; AID 624170; further: on the % scale 0 is the no-effect control and ±100 the full control effect
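Enzyme dispensed in phosphate buffer (45 mM, pH 8.2, 0.02% Tween-20), compounds pinned in, then 1 mM L-glutamine solution and the glutamate oxidase–HRP–Amplex Red mix added; fluorescence read immediately and again after 30 min at room temperature.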
JMJD2A Tudor inh: blocks the human JMJD2A Tudor domain | O75164 | Potency, µM (top dose mostly 114 µM), inactives show top-dose activity change, negative = inhibition, usual class: inhibitors | AID 504339 | 390,000 tested, 4.4% active | AlphaScreen JMJD2A-Tudor / H3K4me3 peptide binding; further: on the % scale 0 is the no-effect control and ±100 the full control effect; nearly all actives have a fitted effect of over 50% in size
BAZ2B inh: inhibitors of human BAZ2B bromodomain. 360,000 tested, 4.4% active. Q9UIF8. AID 504333. Potency, µM (highest dose often 114 µM), for inactives: top-dose activity change, negative = inhibition, hits mostly inhibitors. AlphaScreen BAZ2B-H3K14Ac peptide displacement; further: on the % scale 0 is the no-effect control and ±100 the full control effect; nearly all actives have a fitted effect of over 60% in size
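Compounds, titrated to a top concentration of 110 uM, were incubated 30 min at room temperature with preformed BAZ2B/acetyl-K14 H3 peptide complex (50 nM each). Proximity signal was measured by AlphaScreen after 20 min with beads.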
HP1b chromo inh: HP1-beta chromodomain-methylated histone interaction inhibition; P83916; AlphaScreen HP1-beta / biotin-H3K9me3 peptide binding; Potency, µM (doses to about 114 µM), for the others: at the highest dose activity change, negative = inhibition, actives largely listed as inhibitors; 390,000 tested, 0.56% active; further: nearly all actives have a fitted effect of over 70% in size
Target sequence (P83916 whole entry, looked up): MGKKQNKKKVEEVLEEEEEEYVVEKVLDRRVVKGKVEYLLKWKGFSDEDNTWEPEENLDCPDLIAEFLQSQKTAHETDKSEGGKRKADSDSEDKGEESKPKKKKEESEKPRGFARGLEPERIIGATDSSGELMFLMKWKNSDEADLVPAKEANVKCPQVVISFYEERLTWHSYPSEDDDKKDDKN
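AlphaScreen: HP1-beta (50 nM) preformed 30 min with biotin-H3(1-18)K9me3 peptide (50 nM) in PBS pH 7.4, 0.01% Tween-20. Compound added for 30 min at RT, then streptavidin donor/nickel chelate acceptor beads (10 ug/mL) for 30 min.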
G9a inh: blocks human histone lysine methyltransferase G9a; Q96KQ7; G9a H3K9 monomethylation, AlphaScreen, 2 h; Potency, µM (titrated, usually from 102 µM), inactives show top-dose activity, negative = inhibition, hits mostly inhibitors; 350,000 tested, 8.8% active; AID 504332; further: on the % scale 0 is the no-effect control and ±100 the full control effect; nearly all actives have a fitted effect of over 75% in size
Target sequence (Q96KQ7 913-1193 limits assumed): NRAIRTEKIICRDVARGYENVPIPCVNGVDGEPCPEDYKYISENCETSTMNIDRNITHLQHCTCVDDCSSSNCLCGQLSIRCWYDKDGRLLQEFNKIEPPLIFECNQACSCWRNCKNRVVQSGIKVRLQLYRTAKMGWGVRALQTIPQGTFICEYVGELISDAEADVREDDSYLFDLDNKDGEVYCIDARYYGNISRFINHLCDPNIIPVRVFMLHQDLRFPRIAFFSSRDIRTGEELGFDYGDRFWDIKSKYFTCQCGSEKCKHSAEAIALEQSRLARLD
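Readings reflect AlphaScreen signal from monomethyl-H3K9 antibody detection. HMT at 20 nM; substrate b-H3K9 500 nM; cofactor SAM 20 uM; 2 h RT reaction; compounds tested as titrations in qHTS with 15 min preincubation.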
* hit, by the source's call; ? = inconclusive; . = no result shown; ! = a repeat was not active; [ ] = another dose, or the depositor's remark. This is a sample that favours compounds with a hit; in the whole collection about 10% have one here. The call rests on the fitted dose curve; in most records, active means well fitted curve in the direction sought with a large enough effect; inconclusive means small, poorly fitted or top-dose-only effect, or another doubt; inactive means no such curve, though single readings can be large; an effect the other way counts as inactive or inconclusive. Potency means the concentration at half of the fitted maximal effect.

SMILES	GLS inhibitor	JMJD2A Tudor inh	BAZ2B inh	HP1b chromo inh	G9a inh
CN1CCC(N(C)S(=O)(=O)c2ccc(NC(=O)COc3ccc([N+](=O)[O-])cc3)cc2)CC1	4.8%	-11.0%	?	23.7%	12.6µM*
Cc1ccccc1C(=O)Nc1cc2c(cc1N1CCOCC1)n(C)c(=O)n2C	29.5%	-16.4%	50.1µM*	7.0%	-22.2%[59 µM]
CCN1CCCC1CN(Cc1cc2cc(C)cc(C)c2[nH]c1=O)C(=O)Nc1ccccc1OC (stereo not given)	-3.6%	-12.7%	-10.9%	13.2%	50.1µM*
NC(N)=NC(=O)c1nc(Cl)c(N2CCCCCC2)nc1N	-12.4%	?	?	-17.5%	50.1µM*!
S=C(Nc1cccnc1)N1CCCCC1	1.2%	-15.9%	-14.1%	45.0%	2.2%
Cc1cc(C)n2nc(C(=O)OCC(=O)c3ccccc3Cl)nc2n1	-1.7%	-9.0%	-0.6%	32.1%	?
O=C(O)C[C@H]1c2ccc(C(F)(F)F)cc2S(=O)(=O)N1C1CCCCC1	1.7%	-12.9%	.	38.7%	.
Cn1c(-c2ccccc2[N+](=O)[O-])[n+](C)c2ccccc21	-3.7%	2.7%	-6.9%	49.9%	-19.1%
CCN(CC)CCOC(=O)c1ccc(NC(=O)CCCN2C(=O)S/C(=C/c3ccc(OC)cc3)C2=S)cc1	6.9%	?	?	?	39.8µM*
COc1ccc2cc(C(=O)C3CCCN(Cc4cccc(C)n4)C3)ccc2c1 (stereo not given)	1.6%	?	-30.6%	?	.
O=C1NC(c2ccccc2)C(C(=O)c2cccs2)=C1O (stereo not given)	13.4%	25.1µM*	-35.8%	-1.2%	?
CCOc1ccccc1Nc1nc(-c2cccc(Cl)c2)c2c(n1)-c1ccccc1OC2	2.2%	56.2µM*	?	-32.8%	25.1µM*
CC(=O)c1c(C)[nH]c(C(=O)OCc2cccc(C)c2)c1C	4.8%	-9.8%	50.1µM*	-1.2%	-49.1%
CCOC(=O)c1[nH]c(C)c(C(=O)N(C)C)c1C	8.4%	-4.5%	-10.4%	14.1%	1.3%[12.7 µM]
COC(=O)N1CC(c2ccccc2)CC1=O (stereo not given)	7.3%	2.6%	-2.1%	26.1%	-7.2%[59 µM]
COCCn1c(=S)[nH]c2sc3c(c2c1=O)CCC(C)C3 (stereo not given)	?	-21.9%	-5.0%	14.8%	20µM*
O=C(O)c1ccc(-n2nnnc2SCc2ccccc2F)cc1	0.4%	-34.5%	2.6%	19.6%	?
Cn1c(=S)[nH]c2ccccc21	17.2%	50.1µM*	-35.0%	-11.1%	8.91µM*
O=C1C2CCCN2C(c2ccc(F)cc2)N1c1nccs1 (stereo not given)	10.9%	20µM*	?	19.5%	-31.2%[12.7 µM]
COc1ccc(F)c(CN2CCC(n3nccc3NC(=O)C3CCOC3)CC2)c1 (stereo not given)	-4.1%	-12.2%	3.6%	17.4%	-28.5%
Cc1ccc(S[C@@H](CCN2CC[C@H](NC(=O)OCc3ccccc3)CCC2=O)c2ccccc2)cc1	-2.9%	25.1µM*	-7.8%	29.6%	.
Cc1nn(CCCC(=O)NCCc2ccc(Cl)cc2)c(=O)c2c1sc1ccccc12	-4.9%	7.94µM*	25.1µM*	31.6µM*	6.31µM*
CC1(C)CC(=O)C(N=Nc2cccc([N+](=O)[O-])c2)=C(O)C1	5.7%	?	?	-20.9%	50.1µM*
CN(Cc1ccccc1)c1nc(-c2cccc([N+](=O)[O-])c2)nc2ccccc12	?	31.6µM*	-24.3%	-8.2%	4.1%[59 µM]
CCOC(=O)c1sc(N)c(C(=O)Nc2ccccc2)c1C	-13.5%	-19.7%	-19.0%	?	10µM*
SMILES	GLS inhibitor	JMJD2A Tudor inh	BAZ2B inh	HP1b chromo inh	G9a inh
Cc1ccc(NC(=O)CSc2ncn(-c3ccccc3)n2)cc1C	-2.3%	-11.2%	-2.4%	23.6%	-8.5%[59 µM]
COc1ccc2nc(C)cc(SCC(=O)N/N=C/c3ccc(O)c(O)c3)c2c1	?	-29.8%	?	-5.5%	35.5µM*
CN1CCC(N(C)CC(=O)Nc2ccccc2N2CCOCC2)CC1	-2.8%	8.91µM*	56.2µM*	?	?
Cc1nn(CC(=O)Nc2sc3c(c2C#N)CCC(C(C)(C)C)C3)c(C)c1[N+](=O)[O-] (stereo not given)	-18.7%	-22.9%	-27.9%	-23.4%	44.7µM*
CC(C)c1ccccc1OCC(=O)NN1C(=O)c2ccccc2C1=O	0.9%	3.8%	-15.9%	44.3%	.
Cc1ccc(CN2CCN(/N=C/c3ccc(C)s3)CC2)c(C)c1	11.9%	44.7µM*	35.5µM*	?	?
CCc1ccc(CN2C(=O)c3ccccc3C2C(=O)NC(C)CC)cc1 (stereo not given)	4.7%	-6.8%	-2.2%	33.2%	-12.2%
Cc1cccc(C)c1OCc1cc(C(=O)NCC2CC2)no1	0.3%	8.2%	12.5%	42.4%	-0.8%
Cc1ccc(OCc2nc(-c3ccccn3)n[nH]2)cc1	1.9%	20µM*	3.98µM*	50.7%	70.8%[59 µM]
CCC(CC)c1nnc(NC(=O)COc2ccc3c(C)cc(=O)oc3c2)s1	2.3%	-8.5%	-12.7%	12.4%	-10.9%[0.0925 µM]
COc1ccc(COC(=O)Nc2c(SC)nsc2SC)cc1	-2.6%	-9.2%	5.1%	35.2%	-30.6%
CN(C)CCCNc1cc(N2CCN(C3CCCCC3)CC2)c2noc3c2c1C(=O)c1ccccc1-3	11.2%	35.5µM*	20µM*	?	?
CC(C)CC(=O)NC(=S)Nc1cccc(NC(=O)c2ccccc2Cl)c1	3.2%	?	-3.0%	22.6%	7.94µM*
COc1ccc(CC(=O)Nc2cc(C)ccn2)cc1OC	-6.9%	-6.1%	.	10.2%	.
CCC(C)Sc1nc2c(c(=O)[nH]c(=O)n2C)n1CC(O)COc1ccccc1C (stereo not given)	-18.6%	-19.1%[57.1 µM]	9.5%	-32.5%	5.62µM*
O=C(NC(=S)Nc1cccc([N+](=O)[O-])c1)c1ccccc1	2.9%	-11.2%	-23.6%	16.9%	-16.2%[59 µM]
CC1CCN(S(=O)(=O)c2ccc3c(c2)c(=O)c(C(=O)N2CCOCC2)cn3C)CC1	1.1%	-10.5%	-12.2%	8.9%[57 µM]	44.2%
Cc1cc(C)n2nc(C(=O)OCC(=O)c3cc(C)n(C)c3C)nc2n1	?	56.2µM*	50.1µM*	-6.4%	44.7µM*
CN1CCCN(Cc2cccc3ccccc23)CC1	19.2%	25.1µM*	56.2µM*	?	.
CCCCCCCCCC[N+](C)(C)CC/C=C1/c2ccccc2Sc2ccc(Cl)cc21	?	-32.4%	-11.6%	17.9%	?
